Sfp inh = inhibitors of Bacillus subtilis Sfp phosphopantetheinyl transferase; Potency, µM, for inactives: largest response in the series, negative = inhibition, most hits filed as inhibitors; AID 1490; 310,000 compounds, 3.5% hits; Biochemical Sfp PPTase activity, qHTS;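 further: the enzyme is Sfp with the accession as filed and its product quenches rhodamine fluorescence; 0% = enzyme reaction without inhibitor and -100% = no enzyme wells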
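Sfp 15 nM + cpd, 15 min RT; start w/ rhodamine-CoA 5 uM, BHQ-2-YbbR 12.5 uM (final); 50 mM Hepes pH 7.6, 10 mM MgCl2, 0.01% NP-40, 0.01% BSA; read 525/598 nm at 0 and 30 min.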
HP1b binding inh = HP1-beta chromodomain-methylated histone interaction inhibition; P83916; AlphaScreen HP1-beta / biotin-H3K9me3 peptide binding; Potency, µM (series often up to 114 µM), inactives show at the top dose activity change, negative = inhibition, most hits filed as inhibitors; 390,000 compounds, 0.56% hits; AID 540317; further: nearly all actives have a fitted effect of over 70% in size
Target sequence (P83916 whole entry, looked up): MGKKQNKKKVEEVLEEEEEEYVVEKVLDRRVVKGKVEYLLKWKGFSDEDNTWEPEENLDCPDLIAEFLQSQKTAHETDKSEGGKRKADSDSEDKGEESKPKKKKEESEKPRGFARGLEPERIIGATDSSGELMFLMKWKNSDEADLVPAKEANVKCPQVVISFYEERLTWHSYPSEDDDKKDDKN
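Compound inhibition of the preformed complex between 50 nM HP1-beta and 50 nM biotinylated H3K9me3 peptide was read by AlphaScreen. Buffer was PBS pH 7.4 with 0.01% Tween-20. Incubations ran 30 min at room temperature, with 10 ug/mL donor/acceptor beads.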
JMJD2A Tudor inh = inhibitors of human JMJD2A Tudor domain | AlphaScreen JMJD2A-Tudor / H3K4me3 peptide binding | Potency, µM (top dose mostly 114 µM), without a hit: top-dose activity change, negative = inhibition, hits mostly inhibitors | 390,000 compounds, 4.4% hits; further: on the % scale 0 is the no-effect control and ±100 the full control effect; nearly all actives have a fitted effect of over 50% in size
BAZ2B block = BAZ2B (human) inhibition; AlphaScreen BAZ2B-H3K14Ac peptide displacement; 360,000 compounds, 4.4% hits; Q9UIF8; Potency, µM (titrated, usually from 114 µM), for inactives: at the highest dose activity change, negative = inhibition, actives largely listed as inhibitors; further: on the % scale 0 is the no-effect control and ±100 the full control effect; nearly all actives have a fitted effect of over 60% in size
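AlphaScreen displacement of biotin-H3(5-23)K14Ac peptide (50 nM final) from BAZ2B (50 nM final) in PBS pH 7.4, 0.01% Tween-20; complex preformed 30 min RT, then compounds (top 110 uM) 30 min RT, beads 20 min dark.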
G9a inh = inhibitors of human histone lysine methyltransferase G9a; G9a H3K9 monomethylation, AlphaScreen, 2 h; Potency, µM (titrated, usually from 102 µM), without a hit: at the top dose activity, negative = inhibition, hits mostly inhibitors; 350,000 compounds, 8.8% hits; AID 504332; further: on the % scale 0 is the no-effect control and ±100 the full control effect; nearly all actives have a fitted effect of over 75% in size
Target sequence (Q96KQ7 913-1193 limits assumed): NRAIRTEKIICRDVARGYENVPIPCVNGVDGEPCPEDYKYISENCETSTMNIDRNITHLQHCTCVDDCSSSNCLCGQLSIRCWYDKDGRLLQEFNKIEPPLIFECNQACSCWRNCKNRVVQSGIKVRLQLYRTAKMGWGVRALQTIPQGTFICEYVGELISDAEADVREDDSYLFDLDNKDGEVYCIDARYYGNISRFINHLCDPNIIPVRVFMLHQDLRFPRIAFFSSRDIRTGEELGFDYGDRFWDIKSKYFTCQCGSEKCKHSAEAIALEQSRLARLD
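G9a (20 nM) was preincubated 15 min with compound, then reacted 2 h at room temperature with 500 nM biotin-H3K9 peptide and 20 µM SAM. Monomethyl-H3K9 detected by AlphaScreen using anti-H3K9me1 antibody.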
Numbers without * were called inactive; ? = inconclusive; . = not tested or not shown; [ ] = dose if it differs, or a comment. Shown are actives, neighbours in structure and some others; about 12% of the full set was active somewhere. The call rests on the fitted dose curve; in most records, active means well fitted curve in the direction sought with a large enough effect; inconclusive means small, poorly fitted or top-dose-only effect, or another doubt; inactive means no such curve, though single readings can be large; an effect the other way counts as inactive or inconclusive. Potency means the concentration at half of the fitted maximal effect.

SMILES	Sfp inh	HP1b binding inh	JMJD2A Tudor inh	BAZ2B block	G9a inh
CCOC(=O)c1c(NC(=O)c2cc(CC)on2)sc(C)c1C	.	?	-2%	1%	7.1µM*
Cc1cc(C(=O)COC(=O)c2nccnc2N)c(C)n1C	-17%	-6%	-24%	.	-40%
O=C(NCCO)c1ccc2nc(-c3ccco3)c(-c3ccco3)nc2c1	10µM*	45µM*	22µM*	?	1.4µM*
CCNC(=O)CCS(=O)(=O)c1ccc2ccccc2c1	?	19%	-3%	-4%	7.1µM*
COc1cccc(/C=C2/C(=O)NN(c3ccc(Br)cc3)C2=O)c1O	-21%	-21%	?	?	.
Cc1cc(C)n2nc(SCc3ccccc3)nc2n1	1%	45%	8%	1%	2%
Cc1cc(=O)c(C(=O)Nc2ccc(N3CCOCC3)cc2N2CCOCC2)nn1-c1ccccc1Cl	.	-5%	?	.	.
CC(C)(C)C(=O)NC(=S)Nc1cccc(C(=O)O)c1	?	39%	-12%	-7%	0%[0.501 µM]
Cc1nc2ccccc2n1CC(=O)N/N=C\c1ccccn1	?	33%	?	50µM*	?
CS(=O)(=O)Nc1cccc(C2=NN(S(=O)(=O)c3ccccc3)C(c3ccco3)C2)c1 (stereo not drawn)	56µM*	?	?	-21%	50µM*
Fc1ccc(CNCc2ccccc2C(F)(F)F)cc1	21%	49%	-1%	6%	?
COc1cccc(NC(=S)N2CCn3cccc3C2c2cccnc2)c1 (stereo not drawn)	9%	-6%	-20%	50µM*	28µM*
COc1ccc2nc3cc(Cl)ccc3c(NCCCN3CCN(CCCNc4c5ccc(Cl)cc5nc5ccc(OC)cc45)CC3)c2c1	-16%	.	.	.	.
O=C(Nc1nc(-c2cccs2)cs1)c1ccc(Cl)cc1	22%	41%	17%[57.1 µM]	3%	32µM*
COc1ccc(CN2CCNC(=O)C2CC(=O)NCC2CCOCC2)c(C)c1C (stereo not drawn)	-6%	38%	2%	1%	84%
COc1ccc(C(=O)/C=C2/C(=O)Nc3ccccc32)cc1	-1%	40%	-16%	-5%	-12%
COC(=O)CCSCc1cn2cc(Cl)ccc2n1	13%	49%	-15%	4%	40µM*
O=C(O)c1cccc(Cn2c(Cl)c(/C=N/NC(=O)c3ccccc3)sc2=O)c1	12%	41%	-2%	-29%	31%[0.501 µM]
Clc1cccc(/C=N/Nc2ncnc3ccccc23)c1	-35%	-7%	?	35µM*	.
COC(=O)C1=CN(Cc2ccc(OC)c(OC)c2)C=C(C(=O)OC)C1c1cccc(F)c1	-1%	119%	61%	52%	.
CCCNC(=O)c1ccc(N2CCC3(CC2)CC(c2ccccc2)=NO3)c(NC(=O)Cc2ccc(F)cc2)c1	6%	28%	-32%	?	50µM*
COc1ccc(O)c(C(=O)c2cc(C(=O)NCCc3ccccc3)c(=O)n(CCc3ccccc3)c2)c1	-10%	?	?	?	8.9µM*
COc1cccc(OC)c1C(=O)OCC(=O)NCCCc1ccccc1	-1%	25%	-8%	3%	19%
CSc1ccccc1NC(=O)CN(C)C(C)C(=O)NCc1ccc2c(c1)OCO2 (stereo not drawn)	.	?	5µM*	.	.
COC(=O)C(c1cc(OC)c(O)c(OC)c1)(N1CCNC(C)C1)C(F)(F)F (stereo not drawn)	-14%	37%	28%	-5%	10µM*
SMILES	Sfp inh	HP1b binding inh	JMJD2A Tudor inh	BAZ2B block	G9a inh
CCC(CC)C(=O)Nc1cc(-c2ccccc2F)nn1-c1ccccc1	.	21%[57 µM]	-14%	3%	2%[59 µM]
CC1(C)CC(=O)C(C(C#Cc2ccccc2)C2=C(O)CC(C)(C)CC2=O)=C(O)C1	?	28%	-6%	?	13µM*
O=c1c2ccccc2[nH]c(=S)n1CCN1CCCC1	3%	13%	-28%	-13%	18µM*
COC(=O)c1c(NC(=O)Cc2ccccc2)sc2c1CC(C)(C)NC2(C)C	28µM*	-9%	-26%	-8%	.
Cc1c(C(=O)Nc2c(F)cccc2F)sc2ncn(Cc3ccccc3F)c(=O)c12	.	-10%	-16%	-2%	-6%[59 µM]
Cc1cccc(N2CCN(C(=O)Cn3cccc3)CC2)c1C	-4%	-9%	?	?	50µM*
CCCN(CCC)C(=O)CSc1nnc2cc(C)c3cc(C)cc(C)c3n12	.	44%	16µM*	-20%	2.5µM*
CC(C)(C)Nc1cccccc1=O	-21%	42%	-9%[11.4 µM]	-3%	45µM*
c1ccc2nc(N3CCCC3)c(N3CCCC3)nc2c1	7%	380%	236%	259%	17%[12.7 µM]
CCOc1cccc2sc(N(CCCN(C)C)C(=O)c3ccc(S(=O)(=O)N(C)c4ccccc4)cc3)nc12	?	-19%	?	?	56µM*
CCS(=O)(=O)c1ccc(C(=O)N2CCN(c3nc4c(OC)ccc(C)c4s3)CC2)cc1	.	3%	-10%	-11%	5%[59 µM]
COc1ccc(N2CC(C(=O)Nc3nnc(SCC(=O)NC4CCCC4)s3)CC2=O)cc1 (stereo not drawn)	?	15%	?	-13%	32µM*
COc1cccc(C2C=C(c3ccc(Br)s3)Nc3ncnn32)c1OC (stereo not drawn)	?	26%	-24%	?	28µM*
CCOc1cc(CNCc2ccccc2)ccc1OCC(=O)NC1CCCCC1	12%	26%	-19%	-17%	-6%
Cn1cc(SCC(=O)Nc2ccc3c(c2)OCO3)c2ccccc21	?	17%	-32%	13%	25µM*
Cc1ccc(Nc2c(-c3ccccn3)nc3cc(C)ccn23)cc1	1%	?	40µM*	16µM*	?
O=C(O)CCCCCN1C(=O)/C(=C\c2cn(-c3ccccc3)nc2-c2cccs2)SC1=S	?	-22%	40µM*	13µM*	16µM*
CC(C)OC(=O)c1c(F)c(F)c(N2CCOCC2)c(F)c1F	4%	87%	22%	30%	25%[59 µM]
C/C(=N\Nc1ccc(C)c(Cl)c1)c1ccncc1	-4%	23%	?	?	22µM*
COc1ccc(Cl)cc1NC(=S)NCc1ccccn1	?	10%	-14%	-7%	20µM*
CN(C)CCNC(=O)c1cccc2nc3cccc(F)c3nc12	.	19%	-11%	.	.
CCCCC(=O)NC(c1cccc([N+](=O)[O-])c1)c1c(OC(C)=O)ccc2ccccc12 (stereo not drawn)	14%	-1%	-24%	?	-51%[59 µM]
COc1ccc(-c2n[nH]c(=S)n2Cc2ccccc2)cc1	-18%	4%	25µM*	-10%	.
CN1/C(=C\C(=O)Nc2ccc(Br)cc2)C(C)(C)c2ccccc21	6%	23%	-35%	?	-13%[59 µM]
O=C1C(Cl)=C(NCCN2CCOCC2)C(=O)c2ncccc21	-2%	.	.	.	.

Compound activity: PubChem, National Center for Advancing Translational Sciences (NCATS)
